Growth data for seven molecules are collected here from PubChem BioAssay (NCI).

Common to all, as to test: NCI-60 one-dose screen, 48 h (100 = growth as untreated, 0 = no growth, -100 = all killed)
Conditions in all cases: 10 µM unless noted

Experiment [1] has as its system NCI-H23 lung.
Experiment [2] has as its system NCI-H226 lung.
Experiment [3] relates to NCI-H322M lung.
Experiment [4] relates to HOP-62 NSCLC.
The test system of experiment [5] is NCI-H460 lung.
The test system of experiment [6] is HOP-92 NSCLC.
The subject of experiment [7] is NCI-H522 lung.
The subject of experiment [8] is A549/ATCC NSCLC.
In experiment [9] the test system is 786-0 renal.
In experiment [10] the test system is COLO 205 colon.
Experiment [11] deals with DU-145 prostate.
In experiment [12] the test system is K-562 leukemia.
For experiment [13], the system named is MALME-3M melanoma.
Experiment [14] concerns MDA-MB-231 breast.
Experiment [15] has as its system RXF 393 renal.
Experiment [16] deals with SF-268 CNS.
In experiment [17] the test system is SF-295 CNS.
Experiment [18] relates to SF-539 CNS.
Experiment [19] concerns UACC-257 melanoma.
Experiment [20] concerns M14 melanoma.

This is part of a sample that, as a whole, favours compounds with a hit. Of some 83,000 tested, about 20% had one in any assay.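 Negative percent growth values reflect cell death: -40 means 40% of the cells present at the start died, and -100 means all died.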 A number with no mark means an inactive call. Active and inactive are the calls of the source. How the source made its calls: active means growth percent below 10; inactive means the rest.

For `O=C(/C=C\c1ccc2ccccc2n1)c1cc(Cl)ccc1O`, the growth in experiment [1] is 63.2%; in experiment [2], 58.7%; in experiment [3] it was 86.1%; in experiment [4], 97.8%; in experiment [5] it was 78.9%; in experiment [6], 52.3%. The growth in experiment [7] was 94.8%; in experiment [8], 104%; in [9], 75.4%; in experiment [10], 115%; in experiment [11] it was 93.3%; in experiment [12], 79.4%. Besides, the growth is 80.5% in [13]; 78.3% in [14]; 84.2% in experiment [15]; 71.6% in experiment [16]; 69.9% in experiment [17]; 87.2% in [18]. The growth in experiment [19] was 84.9%; in experiment [20], 84.6%.

For the molecule `C=CC[N+]1(CCO)CCN=C1CCCCCCCCCCCCC` (stereo not given), the growth in experiment [1] was -86.7% (active); in experiment [2], 3.45% (active); in experiment [3], 73.9%; in [4], -90.5% (active); in [5], -85.8% (active); in [6] it was -18.3% (active). Further, the growth in experiment [7] was -82.6% (active); in experiment [8], 0.535% (active); in [9], -97.1% (active); in experiment [10] it was -91.4% (active); in experiment [11], -90.4% (active); in experiment [12], -53.9% (active). Besides, the growth in experiment [13] is -61.9% (active); in experiment [14], -70.1% (active); in experiment [15], -55.3% (active); in [16], -60.6% (active); in experiment [17], 47.5%; in [18], -96.6% (active). The growth in experiment [19] was -80.3% (active); in [20], -86.2% (active).

Turning to `COc1cc(NC(N)=NCC(C)(C)COc2ccc(C(F)(F)F)cc2)cnc1C#N`, the growth was 64.9% in experiment [1]; 68.7% in [2]; 53.1% in [3]; 68.5% in [4]; 58% in [5]; -9.25% (active) in experiment [6]. For the same molecule, the growth in experiment [7] is 57.6%; in [8], 72.5%; in experiment [9] it was 61.4%; in experiment [10], 59.9%; in experiment [11], 81.6%; in [12], 34.5%. Besides, the growth in experiment [13] was 57.6%; in experiment [14], 57%; in experiment [15] it was 41%; in [16] it was 50.4%; in experiment [17], 82.9%; in [18], 72%. For the same molecule, the growth in experiment [19] is 69.1%; in experiment [20], 45.6%.

As to `Fc1ccc(Cc2ccc(F)cc2)cc1`, the growth was 102% in experiment [1]; 99.9% in [2]; 105% in experiment [3]; 106% in experiment [4]; 108% in [5]; 100% in experiment [6]. For the same molecule, the growth in experiment [7] is 90%; in experiment [8], 103%; in experiment [9] it was 107%; in experiment [10] it was 108%; in experiment [11], 113%; in [12], 96.7%. Besides, the growth in [13] is 106%; in experiment [14], 107%; in [15], 118%; in experiment [16] it was 101%; in [17], 113%; in [18] it was 102%. Besides, the growth is 108% in experiment [19] and 106% in [20].

As to `Cc1nc2sc(C(=O)Nc3cccc4c3OCCO4)c(N)c2cc1C(C)O` (stereo not given), the growth in [1] was 57.6%; in [2] it was 50.2%; in [3], 62.8%; in [4] it was -3.21% (active); in [5], 15.8%; in experiment [6] it was 49.6%. The growth in [7] is -29.3% (active); in experiment [8], 49.9%; in [9], 43.2%; in experiment [10], 5.86% (active); in experiment [11], 47.7%; in [12], 13.3%. Further, the growth in experiment [13] is 47.1%; in experiment [14], 39.9%; in experiment [15], -5.15% (active); in [16], 49.9%; in experiment [17], 10.9%; in experiment [18], 4.07% (active). Besides, the growth in [19] was 55.7%; in [20], 37.5%.

Consider `O=C(CN1CCN(c2cc3c(cc2F)c(=O)c(C(=O)O)cn3C2CC2)CC1)Nc1cc(=O)[nH]c(=O)[nH]1`, for which the growth in [1] is 96.4%; in [2] it was 101%; in experiment [3] it was 95.3%; in experiment [4], 102%; in experiment [5], 105%; in experiment [6], 88.7%. Also, the growth in experiment [7] is 92.8%; in experiment [8], 103%; in experiment [9] it was 95.9%; in experiment [10], 110%; in experiment [11] it was 112%; in experiment [12] it was 103%. For the same molecule, the growth was 95.3% in [13]; 102% in [14]; 94.4% in experiment [15]; 100% in experiment [16]; 86.8% in [17]; 96.6% in experiment [18]. For the same molecule, the figures for the growth in [19] and in experiment [20] were 103% and 89.2%, respectively.

With `COc1cccc(-c2nc3sccn3c2-c2ccnc(NCCCNS(=O)(=O)c3ccccc3)c2)c1`, the growth in experiment [1] is 29.1%; in [2] it was 32.6%; in experiment [3], 69.4%; in [4] it was 62.2%; in experiment [5], 38.3%; in experiment [6], 42%. Besides, the growth in experiment [7] is 27.9%; in experiment [8], 29%; in experiment [9] it was 59.5%; in experiment [10], 37.7%; in [11], 42.2%; in experiment [12] it was 13.9%. Further, the growth in [13] is 50.8%; in experiment [14], 58.8%; in experiment [15], 63.7%; in experiment [16], 49.9%; in [17], 28.6%; in experiment [18], 73.1%. Moreover, the growth is 50.9% in experiment [19] and 38% in experiment [20].
